# An excerpt weighted towards active compounds, which were near 0.76% of everything screened.
# MRP-1 activ = H69AR viability gain despite doxorubicin, primary screen, MRP-1 activator project, H69AR cells, CellTiter-Glo. viability rescue. hit rate 0.61% among 140,000. viability increase, % at 10 µM;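 active = viability gain under doxorubicin at or above a set limit, the compound median plus 3 SD, cut at about 4.7% in these data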;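 note: MRP-1 overexpressing cells given doxorubicin 25 µM after compound pretreatment; 18-22 h compound pretreatment then 72 h with doxorubicin before readout; 0% = doxorubicin-only wells and 100% = vehicle-treated cells without doxorubicin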
# sEH activator = soluble epoxide hydrolase activators, primary screen, biochemical, human sEH. Bifunctional epoxide hydrolase 2 (Homo sapiens), P34913. purified human sEH enzymatic activity, activator screen. activation, % at 2 µM. hit rate 0.04% among 91,000; in the data active = activation above about 37%
# Target sequence (P34913 whole entry, looked up): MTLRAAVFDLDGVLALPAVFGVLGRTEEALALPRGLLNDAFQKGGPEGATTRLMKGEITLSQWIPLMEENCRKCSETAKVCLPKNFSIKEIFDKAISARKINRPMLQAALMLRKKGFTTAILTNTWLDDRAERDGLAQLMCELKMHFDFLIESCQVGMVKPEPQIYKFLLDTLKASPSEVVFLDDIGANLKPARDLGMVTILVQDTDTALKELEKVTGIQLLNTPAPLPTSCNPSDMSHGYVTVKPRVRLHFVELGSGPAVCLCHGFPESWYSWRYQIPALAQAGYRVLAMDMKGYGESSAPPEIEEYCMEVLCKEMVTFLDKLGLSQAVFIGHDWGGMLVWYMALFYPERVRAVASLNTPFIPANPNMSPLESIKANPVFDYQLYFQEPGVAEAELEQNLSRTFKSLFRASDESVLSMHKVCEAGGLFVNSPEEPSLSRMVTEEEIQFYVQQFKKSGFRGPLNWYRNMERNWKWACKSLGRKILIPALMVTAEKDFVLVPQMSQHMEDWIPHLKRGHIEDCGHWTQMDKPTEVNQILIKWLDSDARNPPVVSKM
# MRP reversal = reversal of MRP1-mediated doxorubicin resistance, primary screen, H69AR cells, doxorubicin co-treatment; H69AR cells + 2 uM doxorubicin, CellTiter-Glo, 72 h; differential viability (reversal), % at 10 µM; hit rate 0.04% among 85,000; AID 602, 2007;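 active = viability drop by adding the cancer drug above about 55%, with treated viability meeting a 40% cutoff, limit read from the data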;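 note: viability without doxorubicin minus viability with 2 µM doxorubicin for each compound; larger differential means the compound sensitizes cells more to doxorubicin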
# sEH inhibitor = soluble epoxide hydrolase inhibitors, primary screen, biochemical, human sEH; Bifunctional epoxide hydrolase 2 (Homo sapiens), P34913; recombinant human sEH enzymatic activity assay; inhibition, % at 2 µM; hit rate 0.34% among 91,000; in the data active = inhibition above about 80%
# An asterisk follows results filed as active; / = not tested or not shown.
SMILES,MRP-1 activ,sEH activator,MRP reversal,sEH inhibitor
CC(C)N=C(NS(=O)(=O)c1ccccc1)C(Cl)(Cl)Cl,-5.8,/,/,/
O=C(NCc1ccc2c(c1)OCO2)C1CCN(c2ccc(S(=O)(=O)N3CCCC3)cc2)CC1,-2.6,-86.1,/,86.1*
Cc1nc(=O)c(-c2ccccc2)c(C)n1-c1cccc(C(=O)O)c1,6.0*,5.0,-3.6,-2.8
O=C(CO/N=C/c1ccccc1O)N1CCc2ccccc21,-2.1,/,/,/
c1ccc2c(c1)Nc1nccnc1S2,5.1*,/,/,/
CCC(Sc1nc2ccccc2s1)C(=O)Nc1nnc(C)s1 (stereo unspecified),10.4*,1.7,/,-3.3
Cc1nc2ccccc2c(=O)n1/N=C/c1ccc(N(C)C)cc1,-3.2,4.2,6.1,-4.6
COC(=O)c1cc(C(=O)Nc2nnc(C3CC3)s2)cc([N+](=O)[O-])c1,-0.3,/,/,/
O=C(c1ccco1)N1CCN=C1SCc1cccc(F)c1,3.4,-3.8,10.4,2.2
O=C(NCc1ccc2c(c1)OCO2)C1CCC(CNS(=O)(=O)c2cccc3nsnc23)CC1 (stereo unspecified),-0.9,-94.3,-5.5,94.3*
O=C(NCc1ccccc1)c1cccc(COc2ccc(Cl)cc2)c1,-1.3,-5.4,/,7.8
Nc1c(C(=O)NCCc2ccc(Cl)cc2)sc2ccc(S(=O)(=O)N3CCCCC3)cc12,-2.4,/,/,/
COc1ccc(NC(=O)C(Sc2nnc(-c3ccncc3)n2-c2ccccc2C)c2ccccc2)cc1Cl (stereo unspecified),-3.7,/,/,/
O=C(CNC(=O)C12CC3CC(CC(C3)C1)C2)N1CCN(S(=O)(=O)/C=C/c2ccccc2)CC1,-2.4,/,/,/
O=C(CN1CCN(c2ccc(O)cc2)CC1)Nc1cc([N+](=O)[O-])ccc1Cl,-4.1,/,/,/
N/C(=N\N=C\c1ccc2c(c1)OCO2)c1nonc1N,5.6*,/,/,/
COc1cccc(/C=N/NC(=O)C(=O)N2CCCC2)c1O,5.4*,3.6,/,-1.3
N=C(N)SCc1ccc(Cl)cc1Cl,5.2*,/,/,/
COc1ccc(-c2nnc(SC(C)C(=O)Nc3cccc(Cl)c3)o2)cc1 (stereo unspecified),5.8*,8.3,-1.5,-8.6
CCCC(=O)NC(=S)Nc1ccc(C(C)=O)cc1,11.1*,/,/,/
CNc1sc(C(=O)c2ccccc2F)c(N)c1-c1nc2ccccc2s1,6.8*,5.8,-2.0,-6.3
COc1ccc(/C(N)=N/OC(=O)C2CCC(=O)N2S(=O)(=O)c2ccc(C)cc2)cc1OC (stereo unspecified),-1.6,/,/,/
CN(C)c1ccc(N=C/C=C2/N(C)c3ccccc3C2(C)C)cc1,-4.1,/,/,/
CCn1c(COc2ccc(Cl)cc2)nnc1SCc1nc2ccccc2[nH]1,6.8*,-7.2,-29.9,6.1
OC(c1ccccn1)(c1ccccn1)c1ccccn1,0.0,/,/,/
Cc1ccc(C(c2nnnn2CS(=O)(=O)c2ccc(C)cc2)N2CCN(c3ncccn3)CC2)cc1 (stereo unspecified),10.6*,3.6,-8.3,1.9
COc1cc(S(=O)(=O)Nc2cccc(C)c2)ccc1NC(=O)c1ccncc1,5.2*,/,/,/
Cc1ccc(-c2nnn(CC(=O)N(c3ccccc3F)C(C(=O)NCC3CCCO3)c3c[nH]c4ccccc34)n2)cc1 (stereo unspecified),8.2*,-12.2,/,13.9

# Assay outcomes (PubChem BioAssay)
